# Experimental data as given in publication PMC5540273 (PLoS ONE, 2017).
# What was measured:
# Conditions in all cases: concentration: 1 μM, replicates: in singlicate; n = 1
# [1] = tested on: TYK2(JH2domain-pseudokinase)
# TYRO3 = tested on: TYRO3
# ULK1 = tested on: ULK1
# ULK2 = tested on: ULK2
# ULK3 = tested on: ULK3
# VEGFR2 = tested on: T1, VEGFR2
# T1 construct: gene KDR
# VPS34 = tested on: T2, VPS34
# T2 construct: gene PIK3C3
# VRK2 = tested on: VRK2
# WEE1 = tested on: WEE1
# WEE2 = tested on: WEE2
# WNK1 = tested on: WNK1
# WNK2 = tested on: WNK2
# WNK3 = tested on: WNK3
# WNK4 = tested on: WNK4
# YANK1 = tested on: T3, YANK1
# T3 construct: gene STK32A
# YANK2 = tested on: T4, YANK2
# T4 construct: gene STK32B
# YANK3 = tested on: T5, YANK3
# T5 construct: gene STK32C
# YES = tested on: T6, YES
# T6 construct: gene YES1
# YSK1 = tested on: T7, YSK1
# T7 construct: gene STK25
# YSK4 = tested on: T8, YSK4
# T8 construct: gene MAP3K19
# 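Further: KINOMEscan kinase panel screen.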
Compound,%Inh [1],%Inh (TYRO3),%Inh (ULK1),%Inh (ULK2),%Inh (ULK3),%Inh (VEGFR2),%Inh (VPS34),%Inh (VRK2),%Inh (WEE1),%Inh (WEE2),%Inh (WNK1),%Inh (WNK2),%Inh (WNK3),%Inh (WNK4),%Inh (YANK1),%Inh (YANK2),%Inh (YANK3),%Inh (YES),%Inh (YSK1),%Inh (YSK4)
COc1cccc(NC(=O)NC2CCN(c3ccnc(Nc4cc(OC)c(OC)c(OC)c4)n3)C2)c1 (centres unmarked) [GSK1379763],38%,0%,3%,0%,88%,43%,20%,0%,20%,0%,8%,11%,26%,11%,1%,0%,4%,1%,6%,31%
CC(C)c1nc(-c2cccc(NS(=O)(=O)c3c(F)cccc3F)c2F)c(-c2ccnc(Nc3ccc(N4CCOCC4)nc3)n2)s1 [GSK2008607],17%,100%,63%,83%,98.9%,94.5%,0%,0%,0%,0%,3%,13%,23%,59%,14%,48%,1%,99.6%,56%,85%
O=C(Nc1cccc(Oc2ccc3nc(NC(=O)C4CC4)cn3n2)c1)c1ccccc1C(F)(F)F,0%,36%,0%,0%,1%,99.8%,0%,0%,22%,0%,0%,0%,0%,13%,0%,0%,0%,50%,9%,70%
Cl.c1ccc(-c2ccc3c(Nc4ccc5[nH]ncc5c4)ccnc3c2)nc1 [GW440137],32%,0%,12%,0%,11%,66%,0%,0%,0%,5%,11%,14%,19%,28%,3%,1%,7%,14%,9%,51%
COC(=O)Nc1nc2ccc(Oc3ccc(NC(=O)Nc4cc(C(F)(F)F)ccc4F)cc3)cc2n1C.Cl [GW692089],18%,0%,0%,0%,0%,43%,0%,56%,2%,0%,0%,0%,46%,28%,0%,19%,0%,0%,0%,36%
COc1cc(Nc2nccc(N3CCC(NC(=O)c4cc5ccccc5s4)C3)n2)cc(OC)c1OC (centres unmarked) [GSK1379760],6%,0%,1%,0%,64%,0%,33%,20%,8%,0%,0%,0%,30%,11%,13%,11%,0%,8%,17%,0%
NCCCC(NC(=O)c1cc(Br)c(-c2ccnc3[nH]ccc23)s1)c1ccccc1.O=C(O)C(F)(F)F.O=C(O)C(F)(F)F (centres unmarked) [GSK1287544],6%,0%,54%,0%,13%,3%,28%,0%,2%,4%,30%,0%,11%,8%,0%,0%,0%,0%,0%,95.2%
c1ccc(-c2n[nH]cc2Nc2ccnc3ccccc23)nc1 [GW694077],96.6%,0%,17%,12%,8%,23%,39%,50%,0%,0%,0%,0%,15%,4%,0%,0%,0%,0%,12%,99.1%
COc1ccc(CNC(=O)NC2CCN(c3ccnc(Nc4ccc(F)cc4)n3)CC2)cc1 [GSK1379788],35%,0%,0%,0%,0%,0%,17%,14%,39%,0%,0%,7%,23%,27%,7%,0%,0%,0%,0%,14%
CSc1cccc2c(-c3ccncn3)c(-c3ccc(F)cc3)nn12 [GW514786],24%,0%,0%,0%,3%,0%,14%,23%,6%,1%,0%,1%,22%,24%,23%,24%,2%,4%,0%,0%
CN(C)S(=O)(=O)c1cc(-c2ccc3nccc(-c4cccc(S(N)(=O)=O)c4)c3c2)cnc1N [GSK1669921],23%,0%,8%,0%,6%,29%,92.7%,7%,9%,17%,0%,0%,0%,0%,31%,0%,2%,1%,0%,93.3%
CNC(=O)c1ccccc1Nc1nc(Nc2ccc(N3CCOCC3)cc2)ncc1Cl.Cl [GSK1576028],99.7%,85%,99.6%,81%,99.8%,90%,0%,21%,99.7%,100%,12%,5%,39%,0%,58%,30%,24%,98.7%,68%,99.9%
O=c1[nH]cc(-c2ccc(N3CCOCC3)cc2)c2sc(-c3cn[nH]c3)cc12 [GSK2276055],64%,0%,0%,0%,9%,17%,0%,0%,4%,0%,7%,1%,8%,0%,8%,0%,16%,0%,26%,98.1%
Clc1ccc(-c2nn3ncccc3c2-c2ccnc(Nc3ccc4c(c3)OCCO4)n2)cc1 [GW829116],0%,0%,0%,0%,0%,29%,0%,16%,0%,0%,0%,0%,0%,0%,0%,21%,0%,45%,0%,0%
COc1cc(Nc2ncc3c(C)nc(-c4cc5ccccc5[nH]4)n3n2)cc(OC)c1OC [GW869516],82%,32%,48%,51%,20%,0%,0%,0%,36%,85%,0%,0%,0%,0%,0%,0%,0%,47%,0%,0%
COc1cc2c(cc1OCCN1CCNCC1)ncc1c3ccc(C#N)cc3[nH]c21,15%,0%,91.9%,99.8%,47%,49%,0%,15%,0%,0%,12%,41%,7%,9%,5%,0%,0%,0%,1%,87%
Cl.Cl.NCC(NC(=O)c1cc(-c2ccccc2)c(-c2ccnc3[nH]ccc23)s1)c1ccccc1 (centres unmarked) [GSK1321561],2%,0%,8%,0%,9%,0%,6%,0%,17%,0%,5%,100%,3%,5%,48%,35%,1%,41%,0%,73%

Compound,%Inh [1],%Inh (TYRO3),%Inh (ULK1),%Inh (ULK2),%Inh (ULK3),%Inh (VEGFR2),%Inh (VPS34),%Inh (VRK2),%Inh (WEE1),%Inh (WEE2),%Inh (WNK1),%Inh (WNK2),%Inh (WNK3),%Inh (WNK4),%Inh (YANK1),%Inh (YANK2),%Inh (YANK3),%Inh (YES),%Inh (YSK1),%Inh (YSK4)
Cl.c1ccc(-c2ccc3c(Nc4ccc5[nH]ccc5c4)ccnc3c2)nc1 [GW440138],27%,0%,0%,0%,6%,98.3%,0%,40%,8%,6%,0%,13%,35%,55%,0%,0%,0%,40%,0%,51%
Cc1occc1-c1ncc(OC[C@@H](N)Cc2c[nH]c3ccccc23)cc1-c1ccc2[nH]nc(C)c2c1.O=C(O)C(F)(F)F [GSK682037],0%,0%,4%,0%,3%,7%,3%,78%,5%,8%,11%,7%,0%,0%,96.5%,95%,94.5%,38%,17%,99.5%
Cc1ccc(C(=O)Nc2ccc(Nc3ccnc4cc(-c5nccs5)ccc34)cc2O)cc1.Cl [GW494702],15%,19%,4%,0%,3%,2%,18%,28%,0%,0%,6%,41%,38%,39%,9%,0%,11%,33%,0%,30%
FC(F)(F)c1ccc(/C=C/c2cncnc2Nc2ccc3[nH]c(Cc4ccccc4)nc3c2)cc1 [GW709199],34%,0%,0%,0%,10%,0%,39%,3%,23%,35%,0%,0%,0%,0%,0%,0%,0%,0%,0%,73%
O=C(NC1CCN(c2ccnc(Nc3ccc(F)cc3)n2)C1)c1cc2ccccc2s1 (centres unmarked) [GSK1379716],31%,0%,0%,1%,32%,0%,38%,0%,50%,0%,20%,22%,33%,46%,0%,20%,29%,20%,19%,14%
CC(=O)N1CCN(c2ccc(Nc3nccc(-c4sc(C(C)C)nc4-c4cccc(NS(=O)(=O)c5cccc(Cl)c5)c4)n3)cn2)CC1 [GSK1660437],0%,40%,37%,4%,62%,26%,0%,0%,0%,0%,2%,11%,0%,0%,3%,77%,0%,92.4%,0%,9%
Cc1cccc(Nc2nc(N[C@H]3CCNC3)ncc2C(N)=O)c1.Cl [GSK2197149],97.7%,0%,30%,11%,42%,0%,13%,22%,0%,8%,0%,0%,0%,0%,19%,0%,18%,41%,52%,90%
O=C(Nc1n[nH]c2nc(-c3ccc(O)cc3)ccc12)C1CC1 [SB-710363],0%,0%,2%,21%,29%,26%,0%,0%,0%,1%,32%,0%,0%,70%,0%,0%,0%,0%,0%,92.2%
Cn1cc(-c2ccc3c(c2)CCN3C(=O)Cc2cccc(F)c2)c2c(N)ncnc21 [GSK2603358],64%,0%,14%,0%,27%,75%,0%,23%,0%,0%,13%,0%,48%,59%,0%,0%,4%,22%,31%,98.2%
c1ccc(Oc2ccc(Nc3ccnc4cc(-c5ccc(CNCCN6CCOCC6)o5)ccc34)cc2)nc1 [GW567145],13%,0%,14%,0%,7%,0%,2%,30%,1%,0%,0%,21%,43%,8%,0%,0%,32%,48%,2%,35%
Cn1cc(-c2[nH]c3cc(NC(=O)[C@H](N)C4CCCCC4)cc4c3c2C=NNC4=O)cn1,87%,73%,68%,98.9%,97.6%,90.7%,80%,0%,65%,98.2%,0%,4%,0%,0%,16%,0%,0%,88%,47%,100%
O=C(Nc1cccc(-c2nn3ccccc3c2-c2ccnc(Nc3cccc(F)c3)n2)c1)c1c(F)ccc(F)c1Cl [GSK357952],0%,81%,21%,0%,13%,12%,22%,0%,0%,3%,3%,0%,43%,0%,34%,75%,23%,98.7%,0%,0%
Nc1n[nH]c2cnc(-c3ccccc3)cc12 [SB-642124],85%,9%,50%,22%,35%,0%,0%,35%,19%,0%,8%,2%,33%,38%,12%,0%,17%,24%,1%,95.9%
O=C(Nc1n[nH]c2cc(-c3ccoc3)ccc12)C1CC1 [SB-738481],7%,0%,0%,1%,10%,32%,0%,0%,0%,0%,0%,0%,0%,7%,0%,0%,0%,3%,0%,89%
Cl.Cl.NCC(NCc1ccc(-c2ccnc3[nH]ccc23)s1)c1ccccc1 (centres unmarked) [GSK1321565],43%,0%,67%,9%,15%,17%,7%,20%,13%,0%,0%,11%,26%,0%,0%,0%,0%,0%,0%,99.3%
CCn1c(-c2nonc2N)nc2c(C#CC(C)(C)O)nc(OC[C@H](N)c3ccccc3)cc21 [GSK943949],0%,0%,0%,0%,1%,1%,16%,0%,1%,2%,0%,0%,0%,31%,0%,0%,31%,19%,0%,100%
CN(c1ccc(NC(=O)Nc2cc(C(F)(F)F)ccc2F)cc1)c1ccnc(Nc2ccc(S(N)(=O)=O)cc2)n1 [GW809893],12%,77%,17%,3%,76%,88%,4%,0%,0%,11%,6%,0%,0%,0%,17%,0%,17%,80%,100%,99.1%
